# Source: PubChem (several laboratories)
# FAS-TE inh: inhibitors of human fatty acid synthase thioesterase domain. recombinant FAS-TE, OMFH fluorogenic substrate, fluorescence endpoint. inhibition, % at 15 µM. hit rate 0.67% among 360,000. AID 602261;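 active = compounds whose normalised, plate-corrected inhibition of enzyme fluorescence in the single-dose primary screen is 50% or more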;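 note: 0% = DMSO with enzyme and 100% = substrate without enzyme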
# Target sequence (P49327 whole entry, looked up, the tested form may be a part): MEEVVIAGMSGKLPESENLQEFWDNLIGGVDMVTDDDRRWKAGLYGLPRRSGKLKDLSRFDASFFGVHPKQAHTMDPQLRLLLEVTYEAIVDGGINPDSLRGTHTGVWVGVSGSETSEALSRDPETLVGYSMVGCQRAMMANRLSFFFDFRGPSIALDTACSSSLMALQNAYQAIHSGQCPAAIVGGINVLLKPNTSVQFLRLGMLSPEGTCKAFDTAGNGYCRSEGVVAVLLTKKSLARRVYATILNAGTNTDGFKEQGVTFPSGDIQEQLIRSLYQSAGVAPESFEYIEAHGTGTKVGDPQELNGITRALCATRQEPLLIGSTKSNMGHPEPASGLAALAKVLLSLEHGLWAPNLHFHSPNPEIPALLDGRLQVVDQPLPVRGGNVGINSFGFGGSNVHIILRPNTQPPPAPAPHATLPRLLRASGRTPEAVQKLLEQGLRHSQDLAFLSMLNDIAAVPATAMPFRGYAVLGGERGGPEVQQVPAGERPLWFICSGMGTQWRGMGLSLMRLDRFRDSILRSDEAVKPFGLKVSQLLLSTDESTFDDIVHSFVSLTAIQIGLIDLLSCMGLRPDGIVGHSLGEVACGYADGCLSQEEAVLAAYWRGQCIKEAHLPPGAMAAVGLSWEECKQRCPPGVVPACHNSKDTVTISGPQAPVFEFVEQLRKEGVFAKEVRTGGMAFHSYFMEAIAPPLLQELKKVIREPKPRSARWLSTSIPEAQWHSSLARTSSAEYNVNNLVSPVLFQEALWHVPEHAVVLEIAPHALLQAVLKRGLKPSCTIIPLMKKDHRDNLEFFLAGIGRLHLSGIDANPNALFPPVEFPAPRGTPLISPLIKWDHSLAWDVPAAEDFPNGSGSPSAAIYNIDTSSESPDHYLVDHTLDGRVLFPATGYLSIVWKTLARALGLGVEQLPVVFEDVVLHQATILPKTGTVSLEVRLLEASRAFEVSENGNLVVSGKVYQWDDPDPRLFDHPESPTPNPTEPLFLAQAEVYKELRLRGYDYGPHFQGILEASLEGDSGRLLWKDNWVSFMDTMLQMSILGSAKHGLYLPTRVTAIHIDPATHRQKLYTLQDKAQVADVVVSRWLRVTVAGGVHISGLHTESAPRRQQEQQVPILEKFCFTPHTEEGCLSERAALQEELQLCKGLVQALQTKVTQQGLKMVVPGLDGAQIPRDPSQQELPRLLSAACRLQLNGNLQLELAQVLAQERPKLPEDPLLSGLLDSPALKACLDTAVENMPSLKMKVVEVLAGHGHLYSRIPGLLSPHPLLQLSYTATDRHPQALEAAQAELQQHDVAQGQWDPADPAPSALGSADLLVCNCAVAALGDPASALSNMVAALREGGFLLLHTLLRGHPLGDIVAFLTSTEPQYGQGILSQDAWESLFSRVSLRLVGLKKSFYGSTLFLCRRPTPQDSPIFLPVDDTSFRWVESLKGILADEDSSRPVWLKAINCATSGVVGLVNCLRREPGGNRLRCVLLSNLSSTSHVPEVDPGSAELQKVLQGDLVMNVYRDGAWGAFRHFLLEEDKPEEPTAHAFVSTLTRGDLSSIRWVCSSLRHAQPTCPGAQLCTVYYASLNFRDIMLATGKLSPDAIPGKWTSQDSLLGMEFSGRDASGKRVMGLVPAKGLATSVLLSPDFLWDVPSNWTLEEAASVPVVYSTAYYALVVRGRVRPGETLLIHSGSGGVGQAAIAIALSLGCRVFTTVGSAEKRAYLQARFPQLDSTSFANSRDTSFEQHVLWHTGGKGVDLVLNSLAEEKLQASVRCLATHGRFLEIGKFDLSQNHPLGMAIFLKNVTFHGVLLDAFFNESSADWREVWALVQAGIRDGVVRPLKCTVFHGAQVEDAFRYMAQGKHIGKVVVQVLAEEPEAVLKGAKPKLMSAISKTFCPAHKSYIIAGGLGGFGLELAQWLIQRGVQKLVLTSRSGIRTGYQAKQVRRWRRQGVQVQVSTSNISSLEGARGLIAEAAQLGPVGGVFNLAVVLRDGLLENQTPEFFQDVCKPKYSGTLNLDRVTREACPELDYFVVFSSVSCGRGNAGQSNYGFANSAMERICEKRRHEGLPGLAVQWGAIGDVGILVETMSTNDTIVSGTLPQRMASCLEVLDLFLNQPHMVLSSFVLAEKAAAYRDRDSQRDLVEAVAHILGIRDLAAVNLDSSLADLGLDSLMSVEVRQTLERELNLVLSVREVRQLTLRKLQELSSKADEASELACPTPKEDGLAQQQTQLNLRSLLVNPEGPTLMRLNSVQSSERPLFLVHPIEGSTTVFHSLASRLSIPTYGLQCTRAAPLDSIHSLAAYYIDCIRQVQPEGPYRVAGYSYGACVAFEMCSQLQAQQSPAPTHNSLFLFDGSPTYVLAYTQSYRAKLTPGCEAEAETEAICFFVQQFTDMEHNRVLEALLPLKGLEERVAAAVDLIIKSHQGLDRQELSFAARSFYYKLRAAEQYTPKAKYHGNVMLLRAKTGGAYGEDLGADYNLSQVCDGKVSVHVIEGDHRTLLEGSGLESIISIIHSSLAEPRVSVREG
# SUMO Mot1 rescue: inhibitors of SUMOylation pathway: yeast Mot1-301 growth rescue; S. cerevisiae Mot1-301 growth rescue, ATP luminescence, 38.5C; percent above DMSO median, 100 means doubled; growth rescue, % at 18.8 µM; hit rate 1% among 320,000;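 active = every valid replicate shows activation above 250% relative to neutral control wells; inactive = the rest, any valid replicate at or below 250%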;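 note: OY570 slx delta 5 strain wells were the positive control but not used for scaling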
# Yeast superoxide: lowers age-related superoxide in aged yeast cells; S. cerevisiae aged cells, superoxide DHE fluorescence; stronger effect = lower value; superoxide response (% of plate mean), % at 10 µM; hit rate 0.18% among 330,000; AID 2690;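 active = superoxide response under a set limit, about three screen SD below normal, cut at about 65% in these data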;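 note: yeast aged for seven days with compound at 30 °C before DHE staining; 100% = average MFI of all compound-treated wells on the plate with controls excluded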
# aDG glyco up: alpha-DG glycosylation activation; hit rate 0.22% among 360,000; activation, % at 10 µM; Pro5-aDG cells, alpha-DG glycosylation AlphaScreen (IIH6); 0% Pro5, 100% B10-LARGE cell signal;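 active = activation of at least 8% versus controls, or a plate z-score of at least 8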;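 note: Pro5 are CHO cells carrying HIG-tagged alpha-DG that lacks glycosylation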
# H9c2 protect: modulators protecting cardiomyocytes from myocardial damage; protection from H2O2 cell death, % at 20 µM; hit rate 0.63% among 360,000; H9c2 cardiomyocytes, H2O2 injury protection, ATPLite, 2 h; AID 588492;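 active = compounds giving at least 50% protection of heart cells from peroxide-induced death in the single-dose screen, raw or plate-pattern-corrected value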;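 note: 0% = DMSO wells with peroxide and 100% = DMSO wells without peroxide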
# MPTP block: permeability transition pore inhibition; isolated mouse mitochondria, Ca2+ swelling absorbance, 30 min; inhibition, % at 10 µM; hit rate 1.4% among 360,000;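 active = inhibition of 50% or more, scaled per plate between neutral and stimulator controls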;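 note: 0% = DMSO wells given calcium and 100% = 1 mM EGTA wells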
# Rh123 counter: membrane potential counter-screen of mitochondrial pore inhibitors; shares compounds with MPTP block; isolated mitochondria, Rhodamine 123 fluorescence; inhibition, % at 10 µM; hit rate 78% among 5,000; AID 624504; in the data active = inhibition above about 22%;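 note: 0% = DMSO vehicle and 100% = positive control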
# MPTP abs DR: dose response confirmation of mitochondrial permeability transition pore inhibitors. isolated mitochondria swelling, absorbance. IC50, µM. hit rate 58% among 780. shares compounds with MPTP block; in the data active = IC50 below about 20 µM
# MPTP counter DR: active in counter-screen for permeability transition pore inhibitors. shares compounds with MPTP block. isolated mitochondria counterscreen, fluorescence read-out. IC50, µM. hit rate 49% among 780; in the data active = IC50 below about 80 µM
# * hit, by the source's call; i = inactive; . = no result given; ! = not confirmed by another sample. Rows were chosen to be rich in hits. Some 3.8% of all compounds tested hit in one or more screens of this group.
SMILES,FAS-TE inh,SUMO Mot1 rescue,Yeast superoxide,aDG glyco up,H9c2 protect,MPTP block,Rh123 counter,others
CC(C)(C)CC(C)(C)NC(=O)Nc1cccc([N+](=O)[O-])c1,40,-9,119,0,-13,90*,84*,
O=C(Nc1ccncc1)c1cccc(S(=O)(=O)N2CCc3ccccc32)c1,4,-13,98,2,-7,96*,94*,
CC(C)N1CCCC(C)(C(=O)Nc2nccc3ccccc23)C1 (stereo not given),-3,.,.,0,2,0,.,
COc1ccc(CCNC(=O)C2CCN(Cc3nc(-c4cccc(Cl)c4)oc3C)CC2)cc1OC,-2,3,111,1,-7,52*,14,MPTP abs DR=18*;MPTP counter DR=37*
FC(F)(F)c1cnc(NNC(=S)Nc2ccc(Cl)cc2)c(Cl)c1,19,1,140,2,-15,100*,92*,
O=C(Cc1ccc([N+](=O)[O-])cc1)Nc1ccc(Cl)cc1,40,1,97,0,-8,68*,76*,
COc1ccc(/C=C/C(=O)OCC(=O)c2cc(C)ccc2C)cc1,5,.,.,0,3,-1,.,
CCOc1ccccc1NC(=O)C1C(c2ccccc2)C1(Cl)Cl (stereo not given),29,.,.,0,-14,1,.,
CCCCCN(C(=O)CCC(=O)OCC(=O)N(C)c1ccccc1)c1c(N)n(CCCC)c(=O)[nH]c1=O,-4,1,96,0,5,-3,.,
COc1ccc(S(=O)(=O)N2CCCCC2)cc1NC(=O)c1ccc(OC)c(OC)c1,3,.,.,0,0,-1,.,
CN(Cc1ccccc1)c1nc(-c2cccc([N+](=O)[O-])c2)nc2ccccc12,31,13,96,0,-5,67*,1,MPTP abs DR=19*;MPTP counter DR=>80
COc1ccc(CNc2ncc(-c3ccc(Cl)cc3)n2C)c(OC)c1OC,2,-2,102,0,-1,4,.,
CCCCNc1c(-c2ccc(OC)c(SC3CCCCC3)c2)nc2ccc(C)cn12,23,.,108,1,-26,76*!,98*,
N#CC1(C#N)CC(C=O)=C(N)C1(C#N)CC(=O)C12CC3CC(CC(C3)C1)C2 (stereo not given),-95,-12,87,0,0,73*,55*,
Fc1ccc(NC(=S)NNc2ncc(C(F)(F)F)cc2Cl)c(F)c1,4,-5,99,1,-19,94*,94*,
O=[N+]([O-])c1cccc(-c2nc(-c3cccs3)c(-c3cccs3)[nH]2)c1,34,-2,117,0,-28,104*,53*,
O=C(NCCc1ccccc1)[C@@H]1CC=C[C@@H]2CCN(C3CCCCC3)C(=O)[C@@H]21,2,395,103,0,3,1,.,
COC(=O)Cn1c(=O)c2c(nc3n2CCCN3Cc2ccccc2)n(C)c1=O,-4,-11,104,0,5,1,.,
Oc1ccc(Cl)cc1N=Cc1sc2ccccc2c1Cl,3,45,96,2,-16,1,.,
Cc1c(N/N=C(\C#N)C(=O)c2ccccc2)c(=O)n(-c2ccccc2)n1C,15,.,.,0,20,-2,.,
O=c1c(C(c2ccccc2)c2c(O)sc3ccccc3c2=O)c(O)sc2ccccc12,-1,15,90,0,0,68*,71*,
CCOc1cc(C)c(S(=O)(=O)Nc2ccc3cn[nH]c3c2)cc1C,7,-12,92,4,-19,72*,76*,
C[C@H](CO)N1C[C@H](C)[C@@H](CN(C)S(=O)(=O)c2cn(C)cn2)Oc2ccc(NC(=O)C3CCCCC3)cc2C1=O,-7,.,105,0,5,0,.,
CCOc1cc(/C=N/NC(=O)C(=O)NCc2ccc3c(c2)OCO3)ccc1OCC(=O)N1CCOCC1,0,-12,109,0,-7,-1,.,
O=c1[nH]c(-c2ccc(F)cc2)nc2c1sc(=S)n2-c1ccccc1,1,966*,87,0,-20,56*,8,MPTP abs DR=i;MPTP counter DR=<2.5*
SMILES,FAS-TE inh,SUMO Mot1 rescue,Yeast superoxide,aDG glyco up,H9c2 protect,MPTP block,Rh123 counter,others
Cc1cc(Cl)ccc1C(=O)C1CCCN(C(=O)c2cccc(N3CCCC3=O)c2)C1 (stereo not given),-2,3,146,0,2,2,.,
C[C@H](CO)N1C[C@H](C)[C@@H](CN(C)C(=O)C2CCOCC2)Oc2ncc(Br)cc2C1=O,-8,.,.,0,14,-1,.,
COc1cc2c(cc1[N+](=O)[O-])-c1ccc([N+](=O)[O-])cc1C2=NNC(N)=S,6,.,.,-1,2,3,.,
COc1cc(/C=C/C=C2/CC/C(=C/C=C/c3ccc(O)c(OC)c3)C2=O)ccc1O,-62,.,.,0,27,3,.,
COc1ccc(-n2nc(C(=O)c3cccs3)cc(-c3nc4ccccc4[nH]3)c2=N)cc1,-2,17,102,1,-1,78*,-4,
Nc1c2c(nc3sc4c(c13)CCCCC4)CCCCC2,-3,-13,89,0,-8,78*,93*,
Cc1oc(S(=O)(=O)N2CCCCC2)cc1NC(=O)Nc1ccccc1,3,-6,78,0,4,51*,54*,
CCc1ccc(NC(=O)[C@H](Cc2c[nH]c3ccccc23)NC(=O)[C@@H]2Cc3ccccc3CN2)cc1,12,-9,97,0,-6,72*,-16,MPTP abs DR=7.6*;MPTP counter DR=>80
O=C(NC1CCCCCCC1)c1cc(COc2ccc3ncccc3c2)on1,21,.,.,2,-37,102*,99*,
CCOc1ccc(N(CC(=O)NC2CCCCC2)C(=O)CCCC(=O)Nc2ccccn2)cc1,2,289,96,0,1,1,.,
COc1cccc(NC(=S)Nc2ccc(O)cc2)c1,-4,-14,100,0,-3,-1,.,
Cc1nn(C(C)(C)C)c(C)c1/C=N/OC(=O)Nc1ccc(Cl)c(Cl)c1,36,12,105,0,-11,73*,76*,
O=C(Nc1ccc(Cl)cc1)N1CCN(c2ccccc2)CC1,2,9,103,0,10,66*,75*,
COc1ccc(NC(=O)c2ccccc2NC(=O)C2CCCCC2C(=O)O)cc1 (stereo not given),-3,.,.,0,0,-1,.,
CC(=O)c1ccc(OCc2cc(C(=O)NCCc3ccc(Cl)cc3)no2)cc1,-1,173,96,0,-2,-1,.,
CCCN(CC(=O)Nc1ccccc1C)C(=O)COC(=O)c1cnc(C)cn1,-6,.,.,0,-4,-1,.,
CCOC(=O)C1CCN(C(=O)Nc2cccc(Cl)c2)CC1,-4,4,107,0,1,2,.,
CN(C)CC(NC(=O)c1cccc(S(=O)(=O)Nc2ccc3c(c2)OCO3)c1)c1ccccc1 (stereo not given),-4,-11,117,0,18,0,.,
CC1CCCN(CCC(=O)c2ccc(Br)cc2)C1 (stereo not given),-6,48,95,1,-11,114*,5,MPTP abs DR=5.7*;MPTP counter DR=>80
O=C1CCCN2N=C(SCC(=O)N3N=C(c4ccc(Br)cc4)CC3c3ccc(F)cc3)SC2=N1 (stereo not given),45,-6,110,0,-3,0,.,
CN(C)S(=O)(=O)n1cc(/C=C(\NC(=O)c2ccccc2Cl)C(=O)NCCCn2ccnc2)c2ccccc21,-1,8,83,0,43,-1,.,
